In PubChem BioAssay AID651858 (Broad Institute, 2012):
This is one part of the list. Active and inactive are the calls of the source.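 The calls were made as follows: active = at highest dose tested, delta Tm positive; inactive = the rest.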

Test: Sypro Orange dye melt without protein, dose response, artefact control for Keap1-Nrf2 interaction inhibitor project, biochemical, thermal shift counterscreen, cherry-pick (AID 651858)
Conditions: Sypro Orange dye-only thermal melt, no protein, top dose 50 µM, active compounds read high

Compound | delta Tm
Nc1ccc2nc3c(=O)[nH]c(=S)[nH]c3nc2c1 | -27.3 °C (inactive)
CCCC(=O)Nc1ccc(C(=O)NCCCn2ccnc2)cc1 | -28 °C (inactive)
COc1ccc(C2c3ccc(O)cc3Oc3ncn(CCCO)c(=N)c32)cc1OC (stereo not given) | -26.7 °C (inactive)
CCCC1OC23CCCCC2C(C#N)(C#N)C1(C#N)C(=N)O3 (stereo not given) | -28.4 °C (inactive)
O=C(Nc1ccccn1)C1CCN(S(=O)(=O)c2ccc3c(c2)OCCO3)CC1 | -21.3 °C (inactive)
